Assay results from article PMC4336329 (PLoS ONE, 2015).
The campaign covered roughly 310,000 compounds. About 14,000 (4.5%) showed an effect of 50% or more. The effect is printed as a negative number. This excerpt belongs to a sample that is enriched for strong results.

Target: human ether-à-go-go-related gene (hERG) potassium channel (human, UniProt Q12809)
Assay: primary screen, population patch clamp on CHO cells stably expressing hERG; higher = less effect of the substance
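Further: peak tail current of the secondary pulse compared with the same well before compound.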

human ether-à-go-go-related gene (hERG) potassium channel, sequence (Q12809 whole entry, looked up): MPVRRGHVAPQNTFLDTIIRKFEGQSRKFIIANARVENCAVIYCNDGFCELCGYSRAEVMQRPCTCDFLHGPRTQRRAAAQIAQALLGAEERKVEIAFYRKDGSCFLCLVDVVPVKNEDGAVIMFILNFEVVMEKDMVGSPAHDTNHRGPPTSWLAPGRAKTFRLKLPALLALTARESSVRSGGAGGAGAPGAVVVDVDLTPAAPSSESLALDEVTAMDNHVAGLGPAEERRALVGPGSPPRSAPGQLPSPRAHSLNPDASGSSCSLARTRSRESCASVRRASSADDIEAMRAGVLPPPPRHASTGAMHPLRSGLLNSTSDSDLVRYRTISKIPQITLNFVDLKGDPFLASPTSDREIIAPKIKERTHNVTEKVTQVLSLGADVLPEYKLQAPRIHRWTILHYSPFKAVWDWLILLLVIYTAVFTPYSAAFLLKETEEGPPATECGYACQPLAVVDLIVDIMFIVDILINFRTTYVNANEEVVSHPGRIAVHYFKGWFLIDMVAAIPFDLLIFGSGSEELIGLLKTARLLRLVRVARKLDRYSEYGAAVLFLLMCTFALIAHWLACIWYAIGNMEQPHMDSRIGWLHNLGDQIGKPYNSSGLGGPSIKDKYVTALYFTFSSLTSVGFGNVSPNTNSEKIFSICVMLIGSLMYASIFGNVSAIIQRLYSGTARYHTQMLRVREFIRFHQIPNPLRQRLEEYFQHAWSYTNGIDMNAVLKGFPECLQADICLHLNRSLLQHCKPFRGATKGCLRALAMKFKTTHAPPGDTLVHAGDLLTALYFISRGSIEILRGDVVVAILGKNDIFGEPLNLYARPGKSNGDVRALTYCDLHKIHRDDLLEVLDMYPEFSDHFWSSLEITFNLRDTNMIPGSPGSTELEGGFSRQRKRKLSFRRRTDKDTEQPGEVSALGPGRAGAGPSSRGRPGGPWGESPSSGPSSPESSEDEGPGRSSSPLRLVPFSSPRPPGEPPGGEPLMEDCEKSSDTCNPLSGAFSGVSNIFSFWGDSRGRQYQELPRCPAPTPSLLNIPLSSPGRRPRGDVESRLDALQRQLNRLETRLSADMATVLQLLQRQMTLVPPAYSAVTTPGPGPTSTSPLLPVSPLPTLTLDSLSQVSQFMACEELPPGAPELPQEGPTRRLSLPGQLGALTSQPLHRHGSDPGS

Structure (SMILES)	hERG current change (%, negative = inhibition) at 10uM
CC1CCN(CC(O)Cn2c3ccccc3c3ccccc32)CC1 (stereo not drawn)	-54%
Cc1ccc(/C=C2/SC(=S)N(CCCC(=O)Nc3cc([N+](=O)[O-])ccc3O)C2=O)cc1	13.1%
O=C(NC1CCN(c2ncccn2)CC1)c1ccccc1F	18.6%
CSc1ccccc1OCc1cc(C(=O)N(C)C(C)c2ccccn2)no1 (stereo not drawn)	-10.6%
N#CC1(NC(=O)CSc2nc3ccccc3s2)CCCCC1	-15.7%
CCOC(=O)Nc1cccc(Nc2ccccc2)c1	-74.8%
Cc1cc(=O)oc2cc(OCCSCCN3CCCCC3)ccc12	-16.5%
COCCN(C(=O)c1ccc(NC2CC2)c([N+](=O)[O-])c1)c1c(N)n(CC(C)C)c(=O)[nH]c1=O	-5.42%
O=C(/C=C/c1nc2ccccc2s1)N1CCCCCC1	-0.709%
CCOCCCNC(=S)Nc1cc(C)cc(C)c1	11%
O=C(c1ccc2c(c1)OCO2)C1CCCN(Cc2ccc(OC(F)F)cc2)C1 (stereo not drawn)	-85.7%
COc1cc(OC)cc(C(=O)NNC(=S)NC(=O)c2cccnc2)c1	14.4%
O=C(Nc1cccc(S(=O)(=O)N2CCCCCC2)c1)C1CCN(C(=O)c2ccc(F)cc2)CC1	-88%
O=C(c1cccn2c(=O)c3ccc(Cl)cc3nc12)N1CCC2(CC1)OCCO2	-11.2%
CC1CCN(C(=S)Nc2cccc(S(=O)(=O)N(C)C)c2)CC1	11.1%
COc1ccc(C)cc1-n1nnnc1SCc1cc(=O)n2cc(C)ccc2n1	-51.1%
O=C(c1ccc(N2CCCC2)c([N+](=O)[O-])c1)N1CCN(S(=O)(=O)c2ccc(Cl)cc2)CC1	-36.2%
CCN(CC)CCCN=Cc1c(O)n(-c2ccccc2C)c(=O)c2ccccc12	-52.8%
O=C(CSc1ccccc1)N1CCCC(N2CCN(c3ccccc3)CC2)C1 (stereo not drawn)	-33.7%
COc1ccc(-c2nn(C)c(=O)c3ccccc23)cc1NC(=O)Cn1nc(C)c2ccccc2c1=O	-57.5%
CCN1CCN(c2ccc(S(=O)(=O)N3CCCCC3)cc2NC(=O)/C=C/c2ccc(OC)c(OC)c2)CC1	-31.4%
COc1cc(=O)[nH]c(SCc2c(F)c(F)c(F)c(F)c2F)n1	0.443%
CCC(=O)N1N=C(c2ccc(NS(C)(=O)=O)cc2)CC1c1ccc(N(C)C)cc1 (stereo not drawn)	-66.2%

Structure (SMILES)	hERG current change (%, negative = inhibition) at 10uM
O=C(NCCCN1CCOCC1)c1cc(-c2ccc(Cl)s2)nc2ccccc12	-44.1%
O=C(Cc1ccccn1)c1ccccc1	30.3%
COC(=O)c1ccc(N2CCN(S(=O)(=O)c3ccccc3)CC2)c([N+](=O)[O-])c1	-14.1%
Cn1c(SCC(=O)OCc2ccccc2)nnc1-c1ccco1	0.0583%
CC(=O)NC(NC(C)=O)c1cccc(OCc2ccccc2)c1	9.33%
CN1/C(=C/C=C(C#N)C#N)C(C)(C)c2ccccc21	14.7%
Cc1cccc(NC(=O)CN2C(=O)/C(=C3\SC(=S)N(CC4CCCO4)C3=O)c3ccccc32)c1 (stereo not drawn)	12.9%
CCOc1ccccc1N1CC(C(=O)NNC(=O)c2cc(OC)c(OC)c(OC)c2)CC1=O (stereo not drawn)	9%
CCOC(=O)C1CCN(CC(C)(C)NS(=O)(=O)c2ccc(C)cc2)CC1	-4.95%
CCN(c1ccc(NC(=O)COC(=O)CCC(=O)c2ccc(F)cc2)cc1)C(C)C	-4.95%
CCc1ccc(-c2cc(C(=O)O)c3ccccc3n2)s1	16.9%
O=C(CSc1ncnc2[nH]ncc12)Nc1nc(-c2ccc(F)c(F)c2)cs1	44.7%
CCCC(=O)Oc1ccc(N(C(=O)CCC)S(=O)(=O)c2cccs2)cc1	10.9%
O=C(CNC(=O)Cc1ccc(Cl)cc1)NCC(=O)N1CCCCC1	17.9%
CN1C[C@@H]2C[C@@H](c3cccn3-c3nccs3)N3CCC[C@@]23C1=O	-19.2%
CCCCC(=O)Nc1cc(Cl)ccc1C(=O)O	27.6%
CCCn1c(N)c(C(c2ccc(C(=O)OC)cc2)N2CCN(c3ccccc3)CC2)c(=O)[nH]c1=O (stereo not drawn)	-9.93%
CN(C)c1ccc(C(=S)Nc2ccccc2)cc1	12.5%
CCc1nc2ccc(C(=O)N3CCN(c4ccc(Cl)cc4)CC3)cc2nc1CC	-6.46%
CN(C)CCCNc1ccc(-c2n[nH]c(=O)c3ccccc23)cc1[N+](=O)[O-]	1.1%
Cc1[nH]n(-c2ccc([N+](=O)[O-])cc2)c(=O)c1C=NCCN1CCN(C(=O)c2ccccc2F)CC1	-71.2%
Cc1cc(Cl)ccc1OCCCC(=O)NN	13.8%
